# Results from ChEMBL document CHEMBL3988442, “University of Dundee, Small-Polar-MMV Screening Library” (2021).
# In all, about 48,000 compounds went through this assay and about 13,000 (27%) showed an effect of 50% or more. The list shows a part of the results.
# System: Wolbachia pipientis
# Assay: Anti-Wolbachia Cell-Based Screen
# Format: functional
# Parameters: scale not given: in the data most compounds retested in dose-response had high values
# Conditions: 5 µM
row,SMILES,Percent Effect [%]
1,Cc1cccnc1CN1CCN(C(=O)c2ccn(C(C)(C)C)c2)CC1,140.1
2,CN(C)CCO[C@H]1C[C@@H](O)C12CCN(c1ncccc1Cl)CC2,-1.379
3,CCOc1cncc(N(C)CC(=O)NC)n1,3.632
4,COCCNc1ncc(-c2cccc(OC)c2)c(-c2nccn2C)n1,73.04
5,CN(Cc1nc(C2CC2)no1)C(=O)c1cccc(CC2CCNCC2)c1,-25.8
6,O=C(NCCCNC(=O)c1cccc(O)c1)Nc1ccc(Cl)cc1,112
7,Cc1nc(CN2CCCC(NCCOc3ccccc3)C2)no1 (centres undefined),-9.342
8,Cc1nnc(-c2cccc(N3CCC(NC4CCSC4)CC3)c2)s1 (centres undefined),-9.983
9,CCCS(=O)(=O)NCC1OCCc2cn(CC3CCOCC3)nc21 (centres undefined),-15.6
10,CN1CCCN(C(=O)NCCNc2cnccn2)CC1,104.7
11,O=C(Cc1csc(-c2cccc(Cl)c2)n1)NCc1cccc(C(=O)O)c1,106.6
12,CC[C@@H](c1ccccc1)n1c(CN)n[nH]c1=O,112.8
13,COc1ccc(NC(=O)C2CC2)cc1OCc1cccnc1,-2.646
14,O=C(CCNC(=O)NC1CC1)NCc1ccccc1,4.625
15,COCCOCC(=O)Nc1ccc(C)cc1Cl,120.1
16,CC(C)(O)CSCCNC(=O)c1ccc(F)cc1Cl,-9.614
17,O=C1CCC2(CCCN(C(=O)C3CCCC3)C2)CN1CCc1c[nH]cn1 (centres undefined),-4.42
18,NC(=O)Cn1nc(-c2ccccc2F)ccc1=O,144.8
19,c1ccc(-c2nnc(CNCC3CCCN3c3cccnn3)o2)cc1 (centres undefined),-18.66
20,COc1ccc(NC(=O)Cn2nc(C)c(C(C)=O)c2C)cc1,9.099
21,O=C(O)c1cncc(Cc2cccc(F)c2)c1,136.9
22,O=C(Cn1c(=O)oc2ccccc21)N1Cc2cnn(CCO)c2C1,-5.203

row,SMILES,Percent Effect [%]
1,O=C(CNc1ccc(OC2CCOC2)cc1)NCc1ccc(F)cc1 (centres undefined),77.11
2,CCCn1c(NC(=O)CNC(=O)OCC)nc2ccccc21,-6.336
3,Cc1c[nH]c(CN2CCC3(CCCN(Cc4ccc(F)c(F)c4)C3)C2)n1 (centres undefined),-10.55
4,O=C(NC1CCCC1)c1n[nH]c2c1CNCC2,-11.08
5,Cn1c(CCNc2nccnc2C#N)nc2cc(Cl)ccc21,-1.88
6,Cc1noc(CNc2cccc(C(=O)N3CCCC(O)C3)c2)n1 (centres undefined),7.269
7,Cc1c(C(=O)NC2CCCOc3cc(Cl)ccc32)cnn1C (centres undefined),96.08
8,CCN(CCS(=O)(=O)CC)CC1CCCO1 (centres undefined),2.463
9,Cl.O=C(NCC1CCC2(CCNCC2)CO1)c1ccno1 (centres undefined),-17.95
10,CC1(c2[nH]ncc2C(N)=O)CCN(S(=O)(=O)c2ccccc2)CC1,129
11,CCN(CC1CCOC1)C(=O)Nc1ccc(N2CCCC2)nc1 (centres undefined),-5.429
12,Cc1ncc(CC(=O)N2CCC3(CCC(=O)N(CCO)C3)CC2)c(=O)[nH]1,13.05
13,CS(=O)(=O)N1CCOCC2(CN(Cc3ccc(F)cc3)CCO2)C1.O=C(O)C(F)(F)F (centres undefined),-3.432
14,O=C(CCn1cnnn1)N1CCCC(CO)(CCCc2ccccc2)C1 (centres undefined),2.487
15,CN(C)c1ccccc1CN1CCCCC1CNS(C)(=O)=O (centres undefined),-10.3
16,CCc1ccsc1CNC(=O)CNC(=O)C(C)(C)C,-1.133
17,O=C(O)C(c1ccc2c(c1)OCCO2)N1CCCCCC1 (centres undefined),-0.2284
18,CC(C)N(C)C(=O)C1CCC(=O)N(CCc2cccc(F)c2)C1 (centres undefined),-15.9
19,Cn1cccc(NC(=O)NCc2cccc(CO)c2)c1=O,-1.059
20,CS(=O)(=O)N[C@H]1CN(C(=O)CCc2ccco2)C[C@@H]1C1CC1,-12.24
21,Cc1cnn(CCC(=O)N2CCN(c3nc(C)cs3)CC2)c1,-7.951
22,CN(C)S(=O)(=O)N1CCC2(CC1)CC(Oc1ccccn1)CO2.O=C(O)C(F)(F)F (centres undefined),-11.89

row,SMILES,Percent Effect [%]
1,O=C1CCC(C(=O)N2CCOC(Cc3cccc4ccccc34)C2)=NN1 (centres undefined),-9.724
2,CN(C)c1ncccc1CNC(=O)N1CCCC1CN1CCCCC1 (centres undefined),7.687
3,COc1ccccc1-c1cc(C(F)(F)F)c2c(C)nn(CC(=O)O)c2n1,-3.37
4,CC(C)N(C)S(=O)(=O)c1ccc2c(c1)CCN(C(=O)c1cnccn1)C2,109.6
5,Nc1nc2c(c(NCc3ccc(C(=O)N4CCCC4)cc3)n1)CCCC2,-8.867
6,O=C(O)C(F)(F)F.c1c2c(nn1CC1CCOCC1)C(CNC1CCOCC1)OCC2 (centres undefined),-44.92
7,CC(C)[C@@H]1CN(Cc2cnc(C3CCCCC3)nc2)C[C@H]1C(=O)O,-8.433
8,CS(=O)(=O)NC[C@]12COC[C@H]1CN(C(=O)c1ncccn1)C2,4.055
9,Cn1cc(C[C@H]2[C@@H](O)CCN2C(=O)C2CCC2)cn1,-13.15
10,CC(C)CCN1C2(CCN(C(=O)N(C)C)C2)c2ccccc2S1(=O)=O (centres undefined),108.8
11,Fc1ccc2[nH]c(C3CCCN3Cc3c[nH]cn3)nc2c1 (centres undefined),-35.05
12,CCc1c(C)nc2cc(C3CCN(CCc4ccccc4)C3)nn2c1O (centres undefined),76.13
13,CC(C)NS(=O)(=O)c1cc(C(=O)O)cc(-c2ccccc2CO)c1,11.88
14,CN(Cc1ccccc1)C1(C(=O)NC(CO)CO)Cc2ccccc2C1,2.959
15,CNC(=O)CCc1cc(C)nc(C2CCCN2)c1 (centres undefined),-6.068
16,Cc1cc(CN(C)C(=O)c2cccc(N3CCCC3=O)c2)no1,3.879
17,CC(C)N1[C@H](Cn2cccn2)C[C@@H]2CN(C3CCOCC3)CC[C@@H]21.O=C(O)C(F)(F)F.O=C(O)C(F)(F)F.O=C(O)C(F)(F)F,7.148
18,COCCNC(C)c1ccc(-c2cccnc2)cc1 (centres undefined),-4.646
19,CN(C)c1ncc2c(n1)N(C)CCN(CC1CC1)C2=O,109.4
20,O=C(O)C(F)(F)F.O=C(O)C(F)(F)F.c1cc(CN2CCO[C@H]3[C@H](OCCN4CCCC4)CC[C@@H]32)co1,81.09
21,O=C(c1ccc(Cl)o1)N1CCCC(c2cc(C(F)(F)F)[nH]n2)C1 (centres undefined),-0.4503
22,COCC(=O)NC[C@H]1OC[C@@H](NC2CCC(F)(F)CC2)[C@@H]1O,-6.952

row,SMILES,Percent Effect [%]
1,CC1COCCN1C(=O)c1ccc(=O)n(Cc2ccccc2)n1 (centres undefined),-2.389
2,CCSCCNC(=O)C(c1cccc(F)c1)N(C)C (centres undefined),-18.47
3,O=C(O)C(F)(F)F.O=C(c1cnccn1)N1CCCC2(CCN(Cc3ccc(F)cc3)C2)C1 (centres undefined),8.086
4,CCn1cnnc1CNC(=O)N(C)Cc1ccccc1OC,-13.71
5,Cc1cc(NCCOCCS(C)(=O)=O)nc2ccccc12,-11.25
6,Cc1nonc1NC(=O)C1SCCc2sccc21 (centres undefined),-12.22
7,CCCC(=O)N(CCN1CCOCC1)c1nc2c(OC)ccc(C)c2s1.Cl,15.71
8,c1cc(CNCc2ccnc(N3CCCC3)c2)c2c(c1)OCCCO2,-11.45
9,O=S1(=O)[C@@H](c2ccccc2)[C@H](CO)CN1c1ccccc1,106.6
10,Cc1occc1C(=O)N1CCC2(CCCN(CC3CC3)C2=O)C1 (centres undefined),-3.086
11,CNc1ncc(CN(C)c2nc(C)c3ccc(S(C)(=O)=O)cc3n2)cn1,9.72
12,COc1ccc(NC(=O)N(C)Cc2ccc(Br)o2)cn1,12.08
13,Cc1nn(C)c2nc(N3CCCCC3c3nccs3)sc12 (centres undefined),111.2
14,COc1cccc(-c2n[nH]cc2-c2nc(CN3CCCC3)no2)c1,-0.8918
15,CC(C)C1CN(C(=O)c2ccccc2)CCS1 (centres undefined),-3.784
16,CC(=O)N[C@@H]1CN(S(=O)(=O)c2ccc(Cl)cc2)C[C@H]1O,155.9
17,Cc1cc(C)n(C2CCCN(C(=O)c3ccc(F)cc3F)C2)n1 (centres undefined),0.0476
18,c1ccc(CCn2cc(-c3nc(CN4CCOCC4)no3)nn2)cc1,7.795
19,Cn1cc(CN2CCC(c3cc(CCO)[nH]n3)C2)cn1 (centres undefined),135.9
20,COC(=O)c1ccc(CNCc2cn(C)nc2C)cc1,100.4
21,CC(C)n1c(C2CCCN(CC(=O)NC3CC3)C2)nc2ccccc21 (centres undefined),-1.015
22,CCNc1cc2c(nn1)CCN(C(=O)C(C)c1c(C)noc1C)C2 (centres undefined),124.9

row,SMILES,Percent Effect [%]
1,CCN1CC(Oc2ccc(Cl)cc2)=NC(SCC(=O)c2ccccc2)=N1,3.791
2,CCOCC(=O)N1CCC[C@]2(C[C@@H](OCc3ccncc3)CO2)C1,2.897
3,CNS(=O)(=O)CCCn1nnc(-c2ccc(F)c(C)c2)n1,-16.4
4,Cc1ccccc1CSCCn1nc2ccccn2c1=O,8.414
5,COc1cccc(N2CCC(CNC(=O)N(C)Cc3ccco3)C2)c1 (centres undefined),-2.761
6,COc1cc(CNc2cnn(CC(F)F)c2)ccc1O,77.84
7,CCOCc1cncc2c1CCN(S(=O)(=O)c1ccccc1)C2,-7.612
8,Cl.O=C([C@H]1CCCO1)N1CCC2(CC1)CNCc1ccccc12,-10.28
9,CN(C)[C@@H]1CCN(S(=O)(=O)c2cn(C)cn2)[C@H]1Cc1cccnc1.O=C(O)C(F)(F)F.O=C(O)C(F)(F)F.O=C(O)C(F)(F)F,0.7375
10,Cc1nc(C)c(C(=O)N2CCc3c(Cl)cccc32)o1,-6.606
11,CCCn1cc(CNCC(c2ccc(C)s2)N2CCOCC2)cn1 (centres undefined),19.75
12,Cc1cccc(CCC(=O)Nc2cccnc2N2CCC(O)CC2)c1,-21.77
13,Cc1cc(CN2CCC(O)(Cn3ccc4ncccc43)CC2)c(C)s1,75.84
14,Cc1nc(CN2C(=O)CCC23CCN(c2ncccc2C)CC3)cs1,91.84
15,CCc1noc(CN2CCN(c3nccs3)CC2)n1,91.95
16,CC1(C)CNC(=O)c2nc(C3CCCN(C(=O)C4CC4)C3)[nH]c2C1 (centres undefined),-1.543
17,Cc1cc(-c2ccccc2C(=O)O)nc(C2CCCCN2C)n1 (centres undefined),97.78
18,CC(C)(C)N1CCN(C(=O)Nc2cc(C(F)(F)F)c[nH]c2=O)CC1,82.7
19,CN(C)C(=O)CN1CCC2(CCCN(Cc3cccs3)C2)C1=O.O=C(O)C(F)(F)F (centres undefined),-0.327
20,COc1ccc(C(C(=O)O)N2CCCN(C3CCCCC3)CC2)cn1 (centres undefined),6.723
21,O[C@H]1Cc2ccccc2[C@H]1n1ccnc1-c1cc2n(n1)CCNC2,-8.508
